Reference: PubChem BioAssay (NCATS)
Inconclusive results are not listed. Calls of active or inactive are those of the source. Calls follow the shape of the dose curve; as a rule, active = well fitted inhibition curve with a large enough effect; inconclusive = small, poorly fitted or top-dose-only effect; inactive = flat fitted curve, though single readings scatter.

Experiments:
[1] = test system: CRL-7250; experiment: Cytotoxic Profiling of Annotated Libraries Using Quantitative High-Throughput Screening (AID 1296008); settings: Five cell lines viability, CellTiter-Glo ATP luminescence, 48-72 h; max response: hits give low values; also: potency is read from the fitted curve at half-maximal effect; as to max response: % is scaled to controls: 0 for no effect and ±100 for the full control effect
Outline: (§1)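 Compounds were pin-transferred onto cells and incubated 48 or 72 hr at 37 degree Celsius, 95% humidity. CellTiter-Glo was added, plates sat 10 min at room temperature, then ATP-coupled luminescence was imaged as the viability read-out.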

[2] = test system: HEK293; experiment: as above; settings: Five cell lines viability, CellTiter-Glo ATP luminescence, 48-72 h; max response: hits give low values
Outline: as §1

[3] = test system: HaCat; experiment: as above; settings: Five cell lines viability, CellTiter-Glo ATP luminescence, 48-72 h; max response: hits give low values
Outline: as §1

[4] = test system: KB-3-1; experiment: as above; settings: Five cell lines viability, CellTiter-Glo ATP luminescence, 48-72 h; max response: hits give low values
Outline: as §1

[5] = test system: NIH3T3; experiment: as above; settings: Five cell lines viability, CellTiter-Glo ATP luminescence, 48-72 h; max response: hits give low values
Outline: as §1

[6] = test system: HACAT; experiment: qHTS assay to identify novel small-molecules to repurpose for Merkel cell carcinoma treatment (AID 1296009); settings: MCC and control cell lines, CellTiter-Glo viability, 72 h; series mostly up to 44.8 µM
Outline: (§2)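 Viability readout: ATP luminescence (CellTiter-Glo) after 72 hr drug exposure at 37 degree celsius. Dose-response format was 8 points for NPC and 11 points for MIPE; data normalized to in-plate controls.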

[7] = test system: HEK293T; experiment: as above; settings: MCC and control cell lines, CellTiter-Glo viability, 72 h; at 44.8 µM (top of the series) unless noted
Outline: as §2
Also: nearly all actives have a fitted effect of over 60% in size.

N#Cc1cc(F)cc(-c2nc(-c3ccccn3)no2)c1
inactive: max response [1] 1.54% | max response [2] -8.23% | outcome [3] | max response [4] -6.38% | max response [5] -10.9% | Potency [6]

C[C@@H]1O[C@@H](O[C@@H]2[C@@H](O)[C@H](O[C@H]3CC[C@@]4(C)C(CC[C@]5(C)C4CC=C4[C@@H]6CC(C)(C)CC[C@]6(C(=O)O[C@@H]6O[C@H](CO)[C@@H](O)[C@H](O)[C@H]6O)CC[C@]45C)C3(C)C)O[C@H](C(=O)O)[C@H]2O)[C@H](O)[C@H](O)[C@H]1O (some centres not stated)
inactive: outcome [1] | max response [2] 3.46% | outcome [3] | max response [4] 4.23% | max response [5] 4.82% | outcome [6] inactive [at 9.27 µM]

COc1cc2c(c(OC)c1CC=C(C)C)C[C@H](c1ccc(O)cc1O)CO2
inactive: max response [1] -5.34% | max response [2] 0.883% | outcome [3] | outcome [4] | max response [5] 0.487% | Potency [6]

O=C(Nc1c(-c2cccs2)nc2ccccn12)c1ccc(Cl)cc1
inactive: outcome [1] | max response [2] -117% | outcome [3] | outcome [4] | max response [5] -0.375% | Potency [6]

C[C@@H]1O[C@@H](O[C@H]2[C@@H]3C=CO[C@@H](O[C@@H]4O[C@H](CO)[C@@H](O)[C@H](O)[C@H]4O)[C@@H]3[C@@]3(CO)O[C@@H]23)[C@H](OC(=O)/C=C/c2ccccc2)[C@H](O)[C@H]1O
inactive: max response [1] -0.445% | max response [2] -1.51% | outcome [3] | outcome [4] | max response [5] -1.15% | Potency [6]

C[C@H]1CC(=O)Nc2cccc(-c3cnn(C(C)(C)C)c3)c2N1
inactive: max response [1] -2.99% | max response [2] 2.23% | max response [3] 4.21% | max response [4] -8.91% | max response [5] -7.27%

CS(=O)(=O)N1CCC(NC(=O)c2[nH]ncc2NC(=O)c2c(Cl)cccc2Cl)CC1
active: Potency [1] 3.26 µM | Potency [2] 1.16 µM | Potency [3] 4.61 µM | Potency [4] 0.82 µM | Potency [5] 2.59 µM

COc1cc(O)cc(C)c1C(=O)O[C@H]1[C@@H](OC(C)=O)[C@H](n2ccc(=O)[nH]c2=O)O[C@@H]1CO
inactive: outcome [1] | max response [2] 4.85% | max response [3] -17.4% | max response [4] 7.29% | max response [5] 0.716%

COc1c2c(c(C)c3c1C(=O)OC3)OC1(C)CC(O)C34OC(OC)(CC(OC(C)=O)C3(C)C1C2)OC4(C)C (configuration not stated)
inactive: outcome [1] | max response [2] -22.1% | outcome [3] | max response [4] 1.81% | max response [5] -0.676% | Potency [6]

C=C1C(OC2OCC(O)C(O)C2O)CC2C(C)(C)C(O)CCC2(C)C1CC/C(C)=C\CO (configuration not stated)
inactive: max response [1] -6.07% | max response [2] -24.4% | outcome [3] | max response [4] 3.38% | max response [5] 1.42% | Potency [6]

CN1C2CCC1CC(OC(=O)[C@H](CO)c1ccccc1)C2 (some centres not stated)
inactive: max response [1] 0.824% | max response [2] -10.6% | outcome [3] | max response [4] -9.98% | max response [5] -25.3% | Potency [6]

Cc1ccc(C)c(OCCn2cc(C(=O)O)c3ccccc32)c1
inactive: max response [1] -3.65% | max response [2] -0.983% | outcome [3] | max response [4] 3.13% | max response [5] 4.52% | Potency [6]

C[C@@H]1CC[C@]2(C(=O)O[C@@H]3O[C@H](CO)[C@@H](O)[C@H](O)[C@H]3O)CC[C@]3(C)C(=CCC4[C@@]5(C)C[C@@H](O)[C@H](O)[C@](C)(C(=O)O)C5CC[C@]43C)[C@@H]2[C@]1(C)O (some centres not stated)
inactive: outcome [1] | max response [2] 2.11% | outcome [3] | max response [4] 5.29% | max response [5] 0.619% | Potency [6]

O=C(O)C1CN(Cc2ccc(-c3nc4cc(Cc5ccccc5F)ccc4s3)c(F)c2)C1
inactive: max response [1] 1.29% | max response [2] -0.852% | outcome [3] | max response [4] -5.18% | max response [5] 3.31% | outcome [6] inactive [at 9.27 µM]

CCCC(=O)C1CCN(c2ncnc3c2CN(C(=O)c2ccc(-c4ccccc4)cc2)CC3)CC1
inactive: max response [1] -7.29% | max response [3] -5.72% | max response [4] -16.8% | max response [5] -13.2%
active: Potency [2] 18.4 µM

CC1(C)CC[C@]2(C(=O)O[C@@H]3O[C@H](CO)[C@@H](O)[C@H](O)[C@H]3O)CC[C@]3(C)C(=CCC4[C@@]5(C)CC[C@H](O[C@@H]6O[C@H](C(=O)O)[C@@H](O)[C@H](O)[C@H]6O)C(C)(C)C5CC[C@]43C)C2C1 (some centres not stated)
inactive: max response [1] 0.241% | max response [2] -5.49% | outcome [3] | max response [4] 6.58% | max response [5] -3.14% | outcome [6] inactive [at 9.27 µM]

CC1CCC2(CO)C(C(=O)O)=CCCC2C1(C)CCc1ccoc1 (configuration not stated)
inactive: outcome [1] | max response [2] -3.01% | max response [3] -11.9% | max response [4] 3.67% | max response [5] -11.3%

CN1CCN(C2CCC(n3cc(-c4ccc(Oc5ccccc5)cc4)c4c(N)ncnc43)CC2)CC1 (configuration not stated)
active: Potency [1] 5.8 µM | Potency [2] 18.4 µM | Potency [3] 1.03 µM | Potency [4] 20.6 µM | Potency [5] 0.326 µM

C[C@@]12CC[C@@H]3[C@@](CC[C@H]4[C@@]3(C)CCC[C@@]4(C)C(=O)O)(CC1=O)C2
inactive: max response [1] -4.96% | max response [2] -6.36% | outcome [3] | max response [4] 1.35% | max response [5] -5.17% | Potency [6]

Cc1cc(OCc2nc(-c3ccccc3Cl)cs2)ccc1OCC(=O)O
inactive: max response [1] -3.46% | max response [2] -1.87% | outcome [3] | outcome [4] | max response [5] 4.72% | Potency [6]

Cc1cc(N2CCN([C@@H]3CN[C@H](C(=O)N4CCSC4)C3)CC2)n(-c2ccccc2)n1
inactive: max response [1] -17.8% | max response [2] -23.9% | max response [3] -10.6% | max response [4] -12.3% | max response [5] -22.8%

C=C1CCC[C@]2(C)CC[C@@H](C(=C)C(=O)O)[C@H](O)[C@@H]12
inactive: max response [1] -0.497% | max response [2] -1.48% | outcome [3] | max response [4] 1.72% | max response [5] -0.289% | Potency [6]

C=C(C(=O)O)[C@H]1C[C@]2(C)[C@@H](O)CC[C@]23O[C@H]1C[C@@H]3C
inactive: max response [1] -8.76% | max response [2] -6.98% | outcome [3] | outcome [4] | max response [5] -13.7% | Potency [6]

O=C(O)CCCCCC[C@H]1C(=O)NC(=O)N1CC[C@@H](O)C1CCCCC1
inactive: max response [1] 3.98% | max response [2] -1.93% | outcome [3] | outcome [4] | max response [5] -5.35% | Potency [6]

CC(C)(O)C1CCC(C)(C2CCC3(C)C4CCC5C(C)(C(=O)OC6OC(CO)C(O)C(O)C6O)C(O)CC(O)C56CC46CCC23C)O1 (configuration not stated)
inactive: outcome [1] | max response [2] 0.689% | outcome [3] | max response [4] -9.11% | max response [5] -1.85% | Potency [6]

NC(=O)c1cnc(NCCc2ccc(O)c(Cl)c2)nc1NCc1ccccc1
active: Potency [1] 7.31 µM | Potency [2] 6.51 µM | Potency [3] 14.6 µM | Potency [4] 16.4 µM | Potency [5] 5.17 µM

CCC(C)C(=O)OC1CC(C)C=C2C=CC(C)C(CCC(O)CC(O)CC(=O)O)C21 (configuration not stated)
active: Potency [1] 7.09 µM
inactive: max response [2] -0.653% | max response [3] -2.56% | max response [4] 5.43% | max response [5] -8.16%

CC(C)c1cccc2c(-c3ccccc3)cc(-c3ccc(-c4ccc(C(=O)O)cc4)[nH]3)nc12
inactive: max response [1] -17.4% | max response [2] -107% | outcome [3] | max response [4] -3.11% | max response [5] -3.94% | Potency [6]

COc1cc(/C=C/C=O)cc(OC)c1O[C@@H]1O[C@H](CO)[C@@H](O)[C@H](O)[C@H]1O
inactive: max response [1] -11.6% | max response [2] -3.11% | outcome [3] | outcome [4] | max response [5] -71.2% | Potency [6]

Cc1cc(NC(=O)Nc2ccc(F)c(F)c2)n(-c2ccccc2)n1
inactive: max response [1] 4.98% | max response [2] -2.17% | outcome [3] | max response [4] 4.72% | max response [5] -11% | Potency [6]

CN(C)C(=O)NC1CCC(CCN2CCN(c3cccc(Cl)c3Cl)CC2)CC1 (configuration not stated)
inactive: max response [1] 1.18% | max response [2] -2.35% | outcome [3] | max response [4] -7.32% | max response [5] -6.34% | outcome [6] inactive [at 9.27 µM]

CC(C)=CCC/C(C)=C/CC/C(C)=C/COC1OC(COC2OCC(OC3OCC(O)C(O)C3O)C(O)C2O)C(O)C(OC2OC(C)C(OC3OC(C)C(OC4OCC(OC5OC(C)C(O)C(O)C5O)C(O)C4O)C(O)C3O)C(O)C2O)C1O (configuration not stated)
inactive: max response [1] 1.98% | max response [2] 4.79% | outcome [3] | max response [4] 6.01% | max response [5] -0.843% | outcome [6] inactive [at 9.27 µM]

COc1ccc2[nH]c3c(-c4cccc5ccccc45)nccc3c2c1
active: Potency [1] 1.16 µM | Potency [2] 1.3 µM | Potency [4] 0.82 µM
inactive: outcome [3] | Potency [6]

Cc1cc(C)c(CNC(=O)c2cc(-c3ccc(CN4CCOCC4)cc3)cc3c2cnn3C2CCCC2)c(=O)[nH]1
inactive: max response [1] 1.71% | outcome [3] | max response [4] 8.22% | max response [5] -0.531% | Potency [6]
active: Potency [2] 14.8 µM

CC(C)=CCC/C(C)=C/CO[C@@H]1O[C@H](CO)[C@@H](O)[C@H](O)[C@H]1O
inactive: max response [1] -5.48% | max response [2] 1.41% | outcome [3] | outcome [4] | max response [5] -9.17% | Potency [6]

O=S(=O)(c1ccccc1)c1cnc2c(N3CCNCC3)cccc2c1
inactive: max response [1] 1.33% | max response [2] -8.82% | outcome [3] | max response [4] 0.14% | max response [5] -14.1% | Potency [6]

COC1/C=C/C(C)(O)C(SCC(N)C(=O)O)CC(=O)OC(C)C(C)CC/C=C/1C (configuration not stated)
inactive: max response [1] 1.64% | outcome [2] | outcome [3] | max response [4] 0.268% | Potency [6] | outcome [7] inactive [at 17.4 µM]
